Experimental data published in PubChem BioAssay (EPA / NIEHS).
Activity calls are given as the source filed them. Rule for the calls: active = hit-call score of the fitted dose curve at least 0.9, where 1 is the maximum; inactive = score below 0.9.

Test: ATG_Sox_CIS: Attagene CIS-FACTORIAL HepG2 Assay for human SRY-box transcription factor (SOX) (AID 2282960)
Conditions: HepG2 Attagene cis-factorial SOX reporter, mRNA; actives raise or lower the signal
Description: ATG_CIS is a cell-based, multiplexed-readout assay that uses HepG2, a human liver cell line, with measurements taken at 24 hours after chemical dosing in a 24-well plate.ATG_Sox_CIS is one of 52 assay component(s) measured or calculated from the ATG_CIS assay. It is designed to make measurements of mRNA induction, a form of inducible reporter, as detected with fluorescence intensity signals by Reverse transcription polymerase chain reaction (RT-PCR) and Capillary electrophoresis technology.Data from the assay component ATG_Sox_CIS was analyzed into 1 assay endpoint. This assay endpoint, ATG_Sox_CIS, was analyzed with bidirectional fitting relative to DMSO as the negative control and baseline of activity. Using a type of inducible reporter, measures of mRNA for gain or loss-of-signal activity can be used to understand the reporter gene at the transcription factor-level as they relate to the gene SOX1. Furthermore, this assay endpoint can be referred to as a primary readout, because this assay has produced multiple assay endpoints where this one serves a reporter gene function. To generalize the intended target to other relatable targets, this assay endpoint is annotated to the dna binding intended target family, where the subfamily is HMG box protein.
Human liver HepG2 cells are transiently transfected with multiple reporter transcription units (MRTUs) in 6-well plates using FuGene 6 reagent (Roche; 3 ml FuGene/1 mg DNA). The MRTU constructs are regulated by a cis-regulating element (promoter). […] A major difference between the CIS and TRANS system is that in CIS activities of endogenous TFs are measured, whereas the TRANS assay evaluates changes in activities of exogenous, chimeric NR-Gal4 proteins. […] At the end of 24 hour incubation, total RNA was isolated using TriZol reagent (Invitrogen). The isolated RNA is then reverse-transcribed using oligo(dT) primer and Mo-MLV reverse transcriptase (Invitrogen) with DNAse I (Ambion) treatment for 30 min. The one-tenth of the produced cDNA was amplified by PCR using Taq DNA polymerase (Invitrogen) and two reporter sequence-specific primers. The PCR products were fluorescently labeled by primer extension with 6-arboxyfluorescein (6-FAM) 5'-labeled reporter sequence-specific primer (2 min at 95 C, 20 s at 68 C and 10 min at 72 C) and these products were digested with 5U of HpaI (New England Biolabs) for 2h at 37 C. The fragments were purified using Qiaquick PCR columns (Qiagen), analyzed on an ABI 3130xL genetic analyzer (Applied Biosystems) with peak positions identified by using a set of X-rhodamine (ROX)-labeled MapMarker1000 molecular weight standards (BioVentures). The raw capillary electrophoresis data was processed using Attagraph software (Attagene).
In the case of `ClC1=C(Cl)[C@]2(Cl)[C@H]3[C@H]([C@H]4C=C[C@H]3C4)[C@@]1(Cl)C2(Cl)Cl`, the outcome is reported as “inactive”. With `CCC(=O)c1ccccc1` the outcome was “inactive”. With `O=C/C=C/c1ccccc1` the outcome was “inactive”. For `Nc1cccc(Cl)c1`, the outcome was “inactive”. For `C=C(C)C#N`, the outcome was “inactive”. For `O=C(O)Cc1ccccc1`, the outcome was “inactive”. With `CCC1(c2ccc(N)cc2)CCC(=O)NC1=O` (stereo not given) the outcome was “inactive”. With `N#CCc1ccc(Cl)cc1` the outcome was “inactive”. For `CC(=O)[O][Hg][c]1ccccc1`, the outcome was “inactive”. In the case of `CC(=[OH+])/C=C(/C)[O-].CC(=[OH+])/C=C(/C)[O-].CC(=[OH+])/C=C(/C)[O-].[Fe]`, the outcome is reported as “inactive”. For `CCCCCCCCSC(=O)Oc1cc(Cl)nnc1-c1ccccc1`, the outcome was “inactive”. In the case of `CCNc1nc(NC(C)(C)C)nc(SC)n1`, the outcome is reported as “inactive”. In the case of `O=C(CCl)CCl`, the outcome is reported as “inactive”. In the case of `CCCCCCCCCl`, the outcome is reported as “inactive”. For `C[C@H]1O[C@@H](O[C@H]2[C@@H](O)C[C@H](O[C@H]3[C@@H](O)C[C@H](O[C@H]4CC[C@@]5(C)[C@H](CC[C@@H]6[C@@H]5CC[C@]5(C)[C@@H](C7=CC(=O)OC7)CC[C@]65O)C4)O[C@@H]3C)O[C@@H]2C)C[C@H](O)[C@@H]1O`, the outcome was “inactive”. In the case of `COC(=O)c1sccc1S(=O)(=O)NC(=O)Nc1nc(C)nc(OC)n1`, the outcome is reported as “inactive”. With `C=CC(=O)OCCCCCC(C)C` the outcome was “inactive”. In the case of `O=C(Nc1ccc2[nH]ccc2c1)c1cc2cc(F)ccc2n1Cc1cccc(F)c1`, the AC50 is reported as 16.8 µM (active). For `Cc1ccc(N)cc1Cl`, the outcome was “inactive”. In the case of `C=CC#N`, the outcome is reported as “inactive”. For `CCN1CCC2(CC1)COc1cc3c(cc12)N(C(=O)c1ccc(-c2ccc(-c4nnc(C)o4)cc2C)cc1)CC3`, the outcome was “inactive”. With `CCCCC(CC)CO[N+](=O)[O-]` (stereo not given) the outcome was “inactive”. For `O=C1C(Cl)=C(Cl)C(=O)c2ccccc21`, the outcome was “inactive”. For `COc1ccc(C=O)cc1`, the outcome was “inactive”. In the case of `c1cc[c]([Hg][c]2ccccc2)cc1`, the outcome is reported as “inactive”. With `CC(C)(c1ccccc1)c1ccc(O)c(C(C)(C)c2ccccc2)c1` the outcome was “inactive”. For `CC(C#N)CCC#N` (stereo not given), the outcome was “inactive”. In the case of `CC(=[OH+])/C=C(/C)[O-].CC(=[OH+])/C=C(/C)[O-].CC(=[OH+])/C=C(/C)[O-].[Al]`, the outcome is reported as “inactive”. In the case of `COP(=S)(OC)Oc1cc(Cl)c(Cl)cc1Cl`, the outcome is reported as “inactive”. For `COc1ccc(OC)c(C=O)c1`, the outcome was “inactive”. In the case of `Oc1cccc2cccnc12`, the outcome is reported as “inactive”. In the case of `CCCCCCCCc1ccc(O)cc1`, the outcome is reported as “inactive”. In the case of `CC1(C)CCC(Cc2ccc(Cl)cc2)C1(O)Cn1cncn1` (stereo not given), the outcome is reported as “inactive”. With `ClC(Cl)=C(Cl)C(Cl)=C(Cl)Cl` the outcome was “inactive”. In the case of `CCC(C)(C)c1ccc(O)c(C(C)(C)CC)c1`, the outcome is reported as “inactive”. For `O=Cc1cccc(Oc2ccccc2)c1`, the outcome was “inactive”. With `CC(C)C1CCC(Cc2ccc(Cl)cc2)C1(O)Cn1cncn1` (stereo not given) the outcome was “inactive”. For `CC(C)(c1ccc(OCC2CO2)cc1)c1ccc(OCC2CO2)cc1` (stereo not given), the outcome was “inactive”. With `CC(=O)OC(c1ccccc1)C(Cl)(Cl)Cl` (stereo not given) the outcome was “inactive”. With `Cc1cc(Cl)ccc1O[C@H](C)C(=O)O` the outcome was “inactive”.
